Source: PubChem BioAssay (Tox21)
Where “and” joins values, the source holds several entries; their conditions need not be identical. Identical values can stand only once. Results filed as inconclusive are left out. Where a structure was tested more than once in an assay, its records may differ in their call. Calls of active or inactive are those of the source. Unless noted, calls come from the whole dose curve.

Legend:
[1] = qHTS assay to identify small molecule agonists of the vitamin D receptor (VDR) signaling pathway - cell viability counter screen (AID 743224; active = well fitted curve in the direction sought with a large enough effect in the repeat runs; an effect the other way counts as inactive or inconclusive; note: nearly all actives have a fitted effect of over 50% in size; note: potency is the fitted concentration of half-maximal effect)
In short: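 Counter screen for cytotoxicity: VDR-bla cells at 2,000 cells/well, 16 h compound exposure, then CellTiter-Glo luminescence after the beta-lactamase measurement.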

[2] = qHTS assay to identify small molecule antagonists of the vitamin D receptor (VDR) signaling pathway - cell viability counter screen (AID 743225; active = well fitted curve in the direction sought with a large enough effect in the repeat runs; an effect the other way counts as inactive or inconclusive; note: nearly all actives have a fitted effect of over 50% in size; note: potency is the fitted concentration of half-maximal effect)
In short: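 Read-out: CellTiter-Glo luminescence measured 30 min after reagent addition at room temperature. Cells were VDR-bla HEK 293T exposed 16 h at 37C, 5% CO2, to compound with 3 nM final calcitriol agonist.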

[3] = qHTS assay to identify small molecule agonists of the NFkB signaling pathway - cell viability counter screen (AID 1159515); note: nearly all actives have a fitted effect of over 55% in size; note: potency is the fitted concentration of half-maximal effect
In short: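 Counter screen run alongside the NFkB-bla agonist assay: ME-180 reporter cells exposed to compounds for 5 hr, then lysed with CellTiter-Glo in the same wells. Luminescence, read after 30 min, reflects viable cells.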

[4] = qHTS assay to identify small molecule agonists of the endoplasmic reticulum stress response signaling pathway (AID 1159516; active = well fitted activation curve with a large enough effect in the signal ratio in the repeat runs, not every such curve was filed as active; the % refers to the signal ratio)
In short: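 For this screen, HeLa cells stably carrying beta-lactamase under the ER stress response element received test compounds, positive controls or DMSO for 5 hr at 37 C; B/G FRET substrate was then added and dual-wavelength emission recorded.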

[5] = qHTS assay to identify small molecule agonists of the endoplasmic reticulum stress response signaling pathway - cell viability counter screen (AID 1159517); note: nearly all actives have a fitted effect of over 50% in size; note: potency is the fitted concentration of half-maximal effect
In short: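 After overnight attachment, ESRE-bla HeLa cells were treated with Tox21 library compounds for 5 hr. CellTiter-Glo luminescence, read 30 min post-addition at room temperature, reported viability.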

[6] = qHTS assay to identify small molecule antagonists of the retinoid-related orphan receptor gamma (ROR-gamma) signaling pathway - cell viability counter screen (AID 1159520; active = well fitted curve in the direction sought with a large enough effect in the repeat runs; an effect the other way counts as inactive or inconclusive; note: nearly all actives have a fitted effect of over 50% in size; note: potency is the fitted concentration of half-maximal effect)
In short: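 Cytotoxicity was read from cellular ATP (CellTiter-Glo luminescence) after 16 hr at 37 C with 1 uM doxycycline induction. The inducer was added 2 hr after compound transfer to Tet-on ROR gamma CHO cells.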

[7] = biological target: Nuclear receptor ROR-gamma (Homo sapiens) (UniProt P51449); test: qHTS assay to identify small molecule antagonists of the retinoid-related orphan receptor gamma (ROR-gamma) signaling pathway (AID 1159521; active = well fitted curve in the direction sought with a large enough effect in the repeat runs; an effect the other way counts as inactive or inconclusive; note: nearly all actives have a fitted effect of over 50% in size; note: potency is the fitted concentration of half-maximal effect)
In short: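 CHO Tet-on RORγ, RORE-luc reporter. Cpd 2 h pre-incubation, then dox hyclate 1 uM final, 16 h, 37 C/5% CO2. ONE-Glo luminescence; decrease = antagonist.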

[8] = qHTS assay to identify small molecule agonists of the AP-1 signaling pathway - cell viability counter screen (AID 1159525); note: nearly all actives have a fitted effect of over 55% in size; note: potency is the fitted concentration of half-maximal effect
In short: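 Intracellular ATP by Cell Titer Glo luminescence (30 min, RT) in the same ME-180 AP-1-bla wells after the 5 h compound exposure at 37 °C. Normalised to tetra n-octyl ammonium bromide and DMSO controls.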

[9] = qHTS assay to identify small molecule agonists of the AP-1 signaling pathway (AID 1159526)
[10] = biological target: Retinoic acid receptor RXR-alpha (Homo sapiens) (UniProt P19793); test: qHTS assay to identify small molecule agonists of the RXR signaling pathway (AID 1159527); note: nearly all actives have a fitted effect of over 35% in size
In short: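 Read-out: beta-lactamase FRET ratio (405 nm excitation, 460 and 530 nm emission) after 2 hr substrate loading at room temperature. Cells were RXR-alpha-UAS-bla HEK 293T treated with compounds for 16 hr in 2% charcoal-stripped FBS medium.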

Measured: Potency

Retinoic acid receptor RXR-alpha (Homo sapiens), sequence (P19793 whole entry, looked up): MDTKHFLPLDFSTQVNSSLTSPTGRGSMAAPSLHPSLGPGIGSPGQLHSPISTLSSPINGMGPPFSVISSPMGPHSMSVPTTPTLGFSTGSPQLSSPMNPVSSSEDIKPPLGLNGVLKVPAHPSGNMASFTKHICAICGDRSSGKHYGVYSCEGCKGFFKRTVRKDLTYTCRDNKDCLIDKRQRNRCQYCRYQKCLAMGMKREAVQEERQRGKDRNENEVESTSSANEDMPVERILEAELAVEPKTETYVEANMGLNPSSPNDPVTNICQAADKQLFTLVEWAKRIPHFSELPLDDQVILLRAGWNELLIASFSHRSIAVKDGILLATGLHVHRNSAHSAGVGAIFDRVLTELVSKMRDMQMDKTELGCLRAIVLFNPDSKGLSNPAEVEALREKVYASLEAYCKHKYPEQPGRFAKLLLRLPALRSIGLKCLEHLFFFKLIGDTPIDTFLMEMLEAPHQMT

CCOC(C(=O)OCCN(C)C)(c1ccccc1)c1ccccc1
not listed: [10]
inactive: all other assays above

CC(C)[C@@H](C(=O)O[C@@H](C#N)c1cccc(Oc2ccccc2)c1)c1ccc(Cl)cc1
active: [7] 17.5 µM
not listed: [4] | [9] | [10]
inactive: all other assays above

CN1C[C@H](C(=O)N[C@]2(C)O[C@@]3(O)[C@@H]4CCCN4C(=O)[C@H](Cc4ccccc4)N3C2=O)C=C2c3cccc4[nH]cc(c34)C[C@H]21
54.7 µM (active) and inactive: [7]
not listed: [4] | [5]
inactive: all other assays above

[Cl-].[Cl-].[Hg+2]
active: [3] 3.45 µM and 49 µM | [5] 48.8 µM | [6] 48.3 µM and 1.09 µM | [8] 4.88 µM and 4.36 µM

CC(C)(C)NCC(O)c1ccccc1Cl (centres undefined)
not listed: [5]
inactive: all other assays above

CCc1cnc(C2=NC(C)(C(C)C)C(=O)N2)c(C(=O)O)c1 (centres undefined)
not listed: [5]
inactive: all other assays above

CN(C)C(=O)Nc1cccc(OC(=O)NC(C)(C)C)c1
not listed: [1] | [5]
inactive: all other assays above

CCCCC1C(=O)NC(=O)N(C2CCCCC2)C1=O (centres undefined)
not listed: [5]
inactive: all other assays above

CCOC(=O)c1cn2nc(OP(=S)(OCC)OCC)cc2nc1C
not listed: [5] | [10]
inactive: all other assays above

CC(C)CCON=O
not listed: [5]
inactive: all other assays above

O=[N+]([O-])/C=C/c1ccccc1
inactive: [5] | [8]
49.8 µM (active) and inactive: [2]
active: [1] 49 µM | [3] 44.4 µM and 54.9 µM | [6] 11 µM and 13.7 µM | [7] 5.54 µM and 9.69 µM

C[CH2][Hg][S]c1ccccc1C(=O)O
active: [1] 1.23 µM and 2.11 µM | [2] 3.47 µM and 4.25 µM | [3] 3.47 µM and 6.01 µM | [5] 6.74 µM | [6] 1.09 µM and 1.68 µM | [7] 611 nM and 1.33 µM | [8] 4.36 µM and 3.79 µM

O=C(CCl)CCl
active: [5] 43.6 µM | [6] 5.45 µM | [7] 14.2 µM and 12.2 µM
not listed: [4] | [9]
inactive: all other assays above

CC1(C)[C@H](C(=O)O[C@H](C#N)c2cccc(Oc3ccccc3)c2)[C@@H]1C=C(Br)Br
not listed: [4] | [9]
inactive: all other assays above

O=P(OCC(Br)CBr)(OCC(Br)CBr)OCC(Br)CBr (centres undefined)
inactive: [3] | [5] | [6] | [8] | [9]

O=[N+]([O-])O[C@H]1CO[C@H]2[C@@H]1OC[C@H]2O[N+](=O)[O-]
not listed: [5]
inactive: all other assays above

CCC[N+](CCC)(CCC)CCC
not listed: [5]
inactive: all other assays above

CCOC(=O)NC(O)C(Cl)(Cl)Cl (centres undefined)
not listed: [1] | [5]
inactive: all other assays above

COP(=O)(OC)OC(Br)C(Cl)(Cl)Br (centres undefined)
active: [6] 24.3 µM | [7] 27.3 µM
inactive: [2] | [3] | [5] | [8] | [10]

CCC(C)(C)O
not listed: [5]
inactive: all other assays above

CCCCC(CC)CO[N+](=O)[O-] (centres undefined)
not listed: [2] | [5] | [10]
inactive: all other assays above

O=C1c2ccccc2C(=O)N1SC(Cl)(Cl)Cl
active: [1] 19.2 µM and 6.92 µM | [2] 34.2 µM | [6] 30.2 µM and 21.7 µM | [7] 6.03 µM and 7.7 µM
inactive: [3] | [5] | [8]

C[C@@H]1C[C@@H]([C@H](O)CC2CC(=O)NC(=O)C2)C(=O)[C@@H](C)C1
inactive: [1] | [2] | [3] | [4] | [8]
active: [7] 383 nM and 137 nM and 237 nM

CCC(C)(C)c1ccc(O)c(C(C)(C)CC)c1
active: [1] 12.2 µM and 11 µM | [3] 21.6 µM and 21.9 µM | [5] 15.3 µM and 21.9 µM | [6] 60.4 µM | [7] 60.4 µM and 48.6 µM | [8] 12.2 µM and 13.8 µM

Nc1cccc2ccccc12
inactive: [1] | [3] | [6] | [7] | [8] | [10]

Cc1nnc(-c2ccccc2)c(=O)n1N
not listed: [1] | [5]
inactive: all other assays above

CCCCC#N
not listed: [1] | [5]
inactive: all other assays above

C[C@]12CC[C@H]3[C@@H](CCC4=CC(=O)CC[C@@H]43)[C@@H]1CC[C@@H]2OC(=O)CCc1ccccc1
not listed: [5]
inactive: all other assays above

CCCCCCCCn1sccc1=O
active: [3] 49.1 µM and 3.63 µM | [6] 24.4 µM and 9.05 µM | [7] 6.13 µM and 9.05 µM | [8] 5.51 µM and 5.13 µM

C=CC(=O)NC(C)(C)CC(C)=O
not listed: [5]
inactive: all other assays above

CCNC(=O)NC(=O)/C(C#N)=N/OC
not listed: [5] | [10]
inactive: all other assays above

CCCBr
not listed: [5] | [10]
inactive: all other assays above

Cc1ccc(N)c(C)c1
not listed: [5] | [7]
inactive: all other assays above

c1ccc2c(c1)sc1ccccc12
inactive and 19 µM (active): [2]
not listed: [1] | [5]
inactive: all other assays above

CCCCCCCCCCCC[N+](C)(C)CCOc1ccccc1
13.8 µM (active) and inactive: [3]
active: [2] 21.9 µM and 21.3 µM | [5] 15.5 µM and 19 µM | [6] 61.1 µM | [7] 27.3 µM | [8] 49 µM and 23.9 µM
24.6 µM (active) and inactive: [1]

CCCN(CCOc1c(Cl)cc(Cl)cc1Cl)C(=O)n1ccnc1
inactive: [1] | [3] | [5] | [6] | [8] | [9]

O=C(NC(=O)c1cc(F)c(F)cc1Cl)Nc1cc(F)ccc1N1CCC(C(=O)O)CC1
not listed: [5] | [10]
inactive: all other assays above

CCCC(C)(COC(N)=O)COC(=O)NC(C)C (centres undefined)
not listed: [5]
inactive: all other assays above

CCCCNC(=O)OCC#CI
inactive: [2] | [3]
active: [1] 48.7 µM and 43.6 µM | [6] 54.2 µM and 17.2 µM | [7] 24.2 µM | [8] 54.7 µM

CCCN(CCC)c1c([N+](=O)[O-])cc(C(C)C)cc1[N+](=O)[O-]
not listed: [4]
inactive: all other assays above
